Screens: PubChem, National Center for Advancing Translational Sciences (NCATS)
Sampled rows, rich in hits. Any-hit rate of the full collection: about 8%.
HT1080-NT tox: kills 2HG-producing HT-1080-NT fibrosarcoma cells. HT-1080-NT fibrosarcoma viability, CellTiter-Glo ATP luminescence, 48 h. Potency, µM (titrated, usually from 46.1 µM), without a hit: at the highest dose activity, negative = less viability, hits mostly cytotoxic. hit rate 1.6% among 360,000. AID 686970;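 note: NT is the 2HG producing partner of a matched IDH1 knockdown line; 0% = DMSO-treated cells and -100% = media-only wells without cells; nearly all actives have a fitted effect of over 55% in size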
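Toxicity toward the 2HG-producing NT line was scored as %Activity, normalised to DMSO and no-cell wells, from CellTiter-Glo luminescence after 48 hours' treatment.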
SW480 rerep: DNA re-replication induction in SW480 cells; SW480 DNA re-replication, Hoechst DNA content imaging, 48 h; Potency, µM (doses to about 46.1 µM), for the others: at the highest dose re-replication activation, hits mostly activators; hit rate 1.8% among 340,000; AID 624297; note: % of control where 0% means no effect; nearly all actives have a fitted effect of over 55% in size
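Cells (250 per well) received 23 nL compound or DMSO by pin tool and were kept 48 hr at 37 C, 5% CO2. Nuclei were then stained with Hoechst for 40 min and scanned for DNA content.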
MCF10A rerep: induces DNA re-replication in MCF 10a normal breast cells | MCF 10A DNA re-replication, Hoechst nuclear intensity, 48 h | Potency, µM (titrated, usually from 46.1 µM), inactives show at the highest dose activity, positive = re-replication, usual class: activators | hit rate 2.9% among 350,000; note: % of control where 0% means no effect; nearly all actives have a fitted effect of over 50% in size
KB-V1 cytotox: KB-V1 MDR subline cytotoxicity; KB-V1 MDR cells viability, CellTiter-Glo, 72 h; Potency, µM (series often up to 46.1 µM), actives largely listed as cytotoxic; hit rate 3.4% among 400,000; AID 1347076; note: % is set by controls: 0 for no effect and ±100 for the full control effect; nearly all actives have a fitted effect of over 60% in size
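Drug-selected KB-V1 cells, grown in DMEM lacking phenol red with 10% FBS, receive compound titrations; after three days at 37 degrees C, surviving cell ATP is quantified by CellTiter-Glo luminescence and responses normalized and curve-fitted.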
HT1080 IDH1KD tx: kills HT-1080 cells with IDH1 knockdown; Potency, µM (highest dose often 46.1 µM), for inactives: at the top dose activity, negative = toxicity, actives largely listed as cytotoxic; AID 686971; HT-1080 IDH1 knockdown viability, ATP luminescence, 48 h; hit rate 2% among 360,000;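 note: 0% = DMSO wells and -100% = cell-free medium wells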
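Assay cells: HT-1080 with IDH1 knockdown, 750 per well, RPMI/5% FBS. Exposure: 48 h at 37 °C following 2 h pre-incubation. Read: CellTiter-Glo luminescence; fitted concentration-response, curve class assigned.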
KB-3-1 tox: KB-3-1 parental cell cytotoxicity | KB-3-1 viability, CellTiter-Glo ATP luminescence, 72 h | Potency, µM (doses to about 46.1 µM), most hits filed as cytotoxic | hit rate 1.4% among 400,000; note: % is set by controls: 0 for no effect and ±100 for the full control effect; nearly all actives have a fitted effect of over 60% in size
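Multi-concentration cytotoxicity screen in KB-3-1 cells grown in DMEM lacking phenol red with 10% FBS. After 72 h at 37 °C with compound, ATP-dependent luminescence was recorded.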
Starred values were filed as active, the others as inactive; i = inactive; ? = inconclusive; . = no result shown; ! = not confirmed by another sample; [ ] = dose if it differs, or a comment. Calls come from the whole dose curve; as a rule, active = well fitted curve in the direction sought with a large enough effect; inconclusive = small, poorly fitted or top-dose-only effect, or another doubt; inactive = no such curve, though single readings can be large; an effect the other way counts as inactive or inconclusive. Potency is the fitted concentration of half-maximal effect.

SMILES	HT1080-NT tox	SW480 rerep	MCF10A rerep	KB-V1 cytotox	HT1080 IDH1KD tx	KB-3-1 tox
Cc1nc(N)c(C#N)c(-c2cccnc2)c1-c1ccccc1	-1%	-6%	26%	i	-8%	i
COC(=O)[C@@]12C[C@@H](CC(=O)NCc3cccc4ccccc34)C(=O)N(CCc3ccc(OC)c(OC)c3)C1=CCC(C)(C)C2	?	.	.	23µM*	-24%	?
CCOC(=O)N1CCC(n2c(SCC(=O)c3ccccc3)nc3ccsc3c2=O)CC1	1%	-3%	0%	i	10%	i
CCc1ccccc1NC(=O)CN(c1cccc(C)c1C)S(C)(=O)=O	.	.	.	i	.	i
Cc1[nH]n(-c2ccccc2)c(=O)c1C(=O)c1ccc(Cl)cc1	?	3%	21%	10µM*	-29%	?
CC1Oc2ccccc2N(CC(=O)Nc2ccc3c(c2)OCO3)C1=O (stereo not drawn)	12%	-8%	3%	21µM*	-7%	i
COc1ccc(C2CC(c3ccccc3)=NN2C(=O)COC(=O)c2ccc(S(C)(=O)=O)cc2)cc1 (stereo not drawn)	-3%	1%	2%	?	-2%	i
CCOc1cc(C)c(C(C)C)cc1S(=O)(=O)n1cnc(C)c1	?	?	9.2µM*	?	12µM*	?
CCOC(=O)C1(CCC(C)C)CC(CSc2nc3ccccc3[nH]2)OC1=O (stereo not drawn)	-2%	14%	6.5µM*	?	2%	i
O=C(CC1CCOCC1)Nc1ccc(Cl)c(Cl)c1	-11%	2%[1.84 µM]	-14%	i	-8%	i
CCOC1=C2CN(S(=O)(=O)c3ccc(C)cc3)C(c3ccc(C)cc3)CC2N(S(=O)(=O)c2ccc(C)cc2)C(c2ccccc2)C1 (stereo not drawn)	8%	.	.	?	2%	3.3µM*
CCCCCCCCCCCCCCCCCC[N+](C)(C)CCC[Si](OC)(OC)OC	.	-2%	9%	.	.	.
COc1ccc(C2CC(c3cccc(Cl)c3)=NN2c2ccc(S(N)(=O)=O)cc2)cc1 (stereo not drawn)	-28%	2.1µM*	1.3µM*	?	-19%	?
CSc1nc(Cl)c(Cc2ccc(OC(C)C)cc2)c(N2CCOCC2)n1	-27%	-1%	24%	?	?	9.2µM*
CC(Nc1nc(-c2ccccc2F)nc2ccccc12)c1ccccc1 (stereo not drawn)	-16%	7%	?	i	-4%	i
CCc1ccccc1NC(=O)CN(C)C(=O)CSc1nc2cc(Cl)ccc2s1	15%	?	-50%	15µM*	5%	i
COCc1ccc(O)c2ncccc12	4.6µM*	26%	7.3µM*	12µM*	5.8µM*	15µM*
CSCC[C@H](NC(=O)c1ccc(Cl)c([N+](=O)[O-])c1)c1nc2ccccc2[nH]1	?	13%	?	?	?	?
O=C(Nc1ccc(-c2nc3ccccc3[nH]2)cc1)c1ccccc1NS(=O)(=O)c1ccc(F)cc1	-4%	?	18µM*	i	-3%	i
Oc1ccc(CNc2ccccc2)c2cccnc12	5.8µM*	?	?	i	?	?
Cc1ccc(/C=C/C(=O)Nc2ccc([N+](=O)[O-])cc2)o1	1%	-9%	-3%	i	-18%	i
CCOc1ccc(S(=O)(=O)NCCC(=O)N2CC=C(c3ccccc3)CC2)cc1	-1%[9.24 µM]	-22%	?	?	-4%	13µM*
COc1ccc(/C=C/c2ccnc3ccccc23)c(OC)c1	.	.	.	i	.	?
O=C(CNCc1ccc(Cl)cc1)Nc1ccc(C(=O)N2CCCCC2)cc1	-4%	-7%	0%	i	-14%	i
COc1ccc(-n2c(SCc3nc(-c4ccc(Cl)cc4)no3)nnc2-c2ccncc2)cc1	.	.	.	?	.	i
SMILES	HT1080-NT tox	SW480 rerep	MCF10A rerep	KB-V1 cytotox	HT1080 IDH1KD tx	KB-3-1 tox
O=C(Nc1ccc(F)cc1)Nc1cc(OCC(F)(F)F)cc(OCC(F)(F)F)c1	7.3µM*	?	?	?	8.2µM*	6.5µM*
C=CC[n+]1c(/C=C2\C=Cc3cc(C)ccc3N2CC)ccc2ccccc21	?	-161%	0%	?	13µM*	?
COc1ccccc1/C=C/C(=O)c1ccccc1	-18%	?	26µM*	i	-22%	i
CCn1nc(C)c(C2C(C#N)=C(N)Oc3n[nH]c(C)c32)c1C (stereo not drawn)	12%	-3%	8%	i	9%	i
CCC(C)N1CC(C(=O)O)CC1=O (stereo not drawn)	6%	-11%	-8%	i	-12%	i
O=C(N/N=C/c1sc(=O)[nH]c1-[n+]1ccccc1)c1ccccc1[O-]	10%	21%	0%	i	10%	i
CCN(CC)CCNc1ccc(CO)c2sc3ccccc3c(=O)c12	12µM*	?	?	?	21µM*	16µM*
CCOc1ccccc1N1CCN(C(=O)C2CSC3(C)CCC(=O)N23)CC1 (stereo not drawn)	4%	-5%	-6%	18µM*	-8%	i
CCOC(=O)c1cc(-c2ccccc2)nc2ccc(C)cc12	11%	4%	?	?	-3%	i
COc1cc(NC(=O)CCl)ccc(=O)c1	21µM*	.	.	?	23µM*	i
Nc1c(S(=O)(=O)c2ccccc2)c2nc3ccccc3nc2n1/N=C/c1cccc(O)c1	-30%	7%	0.92µM*	?	-3%[9.24 µM]	?
COc1cc2ccccc2cc1C(=O)OCC(=O)N1CCOCC1	9%	-6%	-1%	i	13%	i
COc1ccc(OCCN2CCN(S(=O)(=O)c3ccccc3C(F)(F)F)CC2)cc1	-10%	-5%	0%	2.3µM*	-11%	?
O=C(c1ccc(S(=O)(=O)N2CCOCC2)cc1)N1CCN(C2=NS(=O)(=O)c3ccccc32)CC1	6%	-4%	0%	i	14%	i
COc1ccc(NC(=O)CN(C)CC(=O)Nc2ccccc2SC)cc1	2%	-1%	-1%	21µM*	-4%	i
C(=N\N1CCN(C2c3ccccc3-c3ccccc32)CC1)/c1cccnc1	-16%	-6%	?	?	-9%[9.24 µM]	i
CCCCN(C(=O)c1ccc(Cl)c([N+](=O)[O-])c1)c1c(N)n(CCC)c(=O)[nH]c1=O	13%	1%	-3%	i	17%	i
COc1ccc(C(=O)N/N=C/c2cc(Br)ccc2O)cc1OC	?	?	?	21µM*	?	?
